# B2AR arrestin – recruits beta-arrestin to the human beta2-adrenergic receptor; Potency, µM (top dose mostly 46.1 µM), for inactives: top-dose activation, usual class: activators; AID 492947; actives 0.02% (n = 330,000); beta-arrestin recruitment to beta2AR, cell-based reporter; P07550;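 note: potency is the fitted concentration of half-maximal effect; 0% = DMSO controls and full agonism = EC100 isoproterenol or metaproterenol; nearly all actives have a fitted effect of over 65% in size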
# BRCA1 expr act – BRCA1 expression activation. MCF7-BRCA1-FFLuc reporter, luminescence, 48 h; response scale: scaled: vehicle 0%, 10 µM genistein 100%. Potency, µM (series often up to 46.1 µM), for the others: at the highest dose activation, usual class: activators. actives 1.1% (n = 380,000). AID 624202; note: potency is the fitted concentration of half-maximal effect; nearly all actives have a fitted effect of over 80% in size
#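 Luminescence from a BRCA1-driven firefly luciferase in MCF7 cells was read after 48 h compound exposure at 37 C. Data normalized against DMSO and a 10microM genistein activation control, then curve-fitted across the titration.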
# DRD3 agonist – D3 dopamine receptor (human) agonism; P35462; D3R DiscoveRx beta-arrestin cells, luminescence, 90 min; max activation, %; actives 0.58% (n = 410,000); AID 652048; in the data active = max activation above about 30%; note: 0% is about no effect
#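 Agonist mode: compounds and dopamine controls were applied to plated cells for 90 min at 37 degrees C after an overnight attachment at 1500 cells/well. Luminescent read-out followed 30 - 60 minutes at room temperature with DiscoveRx detection reagent.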
# RGS4 inhibitor – human RGS4 inhibition; AID 504845; P49798; actives 0.039% (n = 390,000); Transcreener GDP fluorescence polarization, RGS4-accelerated GTP hydrolysis; Potency, µM (series often up to 114 µM), without a hit: top-dose activity change, negative = inhibition, most hits filed as inhibitors; note: potency is the fitted concentration of half-maximal effect; % is set by controls: 0 for no effect and ±100 for the full control effect; nearly all actives have a fitted effect of over 75% in size
# Target sequence (P49798 whole entry, looked up): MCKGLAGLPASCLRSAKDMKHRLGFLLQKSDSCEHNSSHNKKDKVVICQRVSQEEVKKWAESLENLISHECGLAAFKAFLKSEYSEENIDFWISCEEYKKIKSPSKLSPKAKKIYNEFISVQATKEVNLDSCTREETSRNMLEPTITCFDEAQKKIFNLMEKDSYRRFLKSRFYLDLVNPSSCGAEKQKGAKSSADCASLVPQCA
#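 MLSMR compounds (23 nl, pin-transferred) preincubated 10 min at room temperature with a 500nM (2x) first reagent, then RGS4 at 900nM (2x) plus Transcreener GDP mix added; fluorescence polarization (620/688 nm) read before and after 90 min at 30 °C.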
# DRD3 antagonist – blocks the human D3 dopamine receptor. P35462. D3R cells, DiscoveRx beta-arrestin luminescence, antagonist mode; active compounds read low. max response, negative = inhibition, %. actives 2.5% (n = 360,000). AID 652054; in the data active = max response below about -50%; inconclusive = no clear call, values can overlap the other calls; note: % is set by controls: 0 for no effect and ±100 for the full control effect
#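 Cells plated overnight at 1500 cells/well, then exposed to library compounds with dopamine controls for 90 minutes at 37 degrees C. DiscoveRx reagent added for 30–60 minutes at room temperature; luminescence read, quantitative HTS format.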
# PTHR1 agonist – activates the human parathyroid hormone receptor PTHR1; HEK293 GP2 PTHR1 cells, GloSensor cAMP luminescence, 1 h; Potency, µM (top dose mostly 115 µM), for the others: at the top dose activation, most hits filed as activators; actives 0.075% (n = 410,000); AID 743266; note: potency is the fitted concentration of half-maximal effect; nearly all actives have a fitted effect of over 55% in size
#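 HEK-293-derived GP2 cells expressing PTHR1 and a GloSensor cAMP reporter, 3,000/well, plated overnight, given luciferin plus IBMX (each 0.5 mM as added) for 1 h at 37 °C, then compound for 1 h at 37 °C. Luminescence was read after 15 min at room temperature.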
# Starred values were filed as active, the others as inactive; i = inactive; ? = inconclusive; / = no result given; + = active, no number; [ ] = dose if it differs, or a comment. Sampled rows, rich in hits. Any-hit rate of the full collection: about 3.7%. Unless noted, calls come from the whole dose curve; as a rule, active = well fitted curve in the direction sought with a large enough effect; inconclusive = small, poorly fitted or top-dose-only effect, or another doubt; inactive = no such curve, though single readings can be large; an effect the other way counts as inactive or inconclusive.
SMILES,B2AR arrestin,BRCA1 expr act,DRD3 agonist,RGS4 inhibitor,DRD3 antagonist,PTHR1 agonist
CCCCN(C)CCNC(=O)c1cc2c(-c3cccc(OC)c3)nn(C)c2s1,-1%,-16%,-19,-14%,-78*,i
CCN(C)C1CN(Cc2cn(Cc3cccc(Cl)c3)nn2)S(=O)(=O)C1 (stereo not drawn),/,3%,2,/,13,-10%
COc1ccccc1CNS(=O)(=O)CCNCCc1ccccc1,/,0%,-34,43%,-74*,7%
CCC1Nc2ncnc(N3CCN(c4ccccc4)CC3)c2N(Cc2ccc(Br)cc2)C1=O (stereo not drawn),-2%,-50%,-88,-4%,+,-4%
CC1=C(c2ccc(Cl)cc2)S(=O)(=O)N=C1N1CCN(c2cccc(C(F)(F)F)c2)CC1,/,/,7,12%,/,15%
O=C(Cn1ccc2ccccc2c1=O)NCCC(=O)N1CCN(c2cccc(Cl)c2)CC1,1%,-32%,-5,-7%,32,-20%
Nc1cc(N)nc(SCC(=O)NCC(=O)Nc2ccc(F)c(F)c2F)n1,-1%,-4%,0,10%,-19,-1%
Cc1n[nH]c2ccc(Br)cc2c1=O,/,4%,2,/,24,i
O=C(NC1CC1)c1c(O)c2ccccc2[nH]c1=O,0%,28%,0,-17%,8,-12%
CC1(C)N=C(N)N=C(N)N1c1ccc(OCCCOc2ccccc2)c(Cl)c1,-1%,-51%,1,-5%,-2,?
O=C(CCN1C(=O)/C(=C\c2cccs2)SC1=S)Nc1ccc(C(=O)O)cc1,0%,-23%,2,-18%,-10,i
O=[N+]([O-])O[C@@H]1CO[C@H]2[C@@H]1OC[C@@H]2O,/,/,4,/,/,/
O=C(CSc1nc(=O)n(CCCN2CCOCC2)c2c1CCCC2)Nc1ccc(Cl)cc1,0%,-25%,1,-5%,6,i
CC(C)c1ccc(S(=O)(=O)/N=C2/C=C(Sc3ncn[nH]3)C(=O)c3ccccc32)cc1,-1%,-91%,-6,?,-75*,-34%
COCCOc1cc(Nc2nnc(C(F)(F)F)s2)c(Cl)cc1Cl,-1%,0%,1,42%,-64*,-24%[57.5 µM]
O=c1c2cccnc2[nH]c(=S)n1CCCN1CCN(c2ccc(F)cc2)CC1,0%,3%,0,-9%,-65*,i
CC(=O)Nc1cccc(C(=O)N2CCN(S(=O)(=O)Cc3ccccc3)CC2)c1,0%,13%,-5,12%,-2,-3%
COc1ccc(-c2c(C#N)c(SCC(=O)Nc3ccc(C)c(C)c3)nc(C)c2C(=O)Nc2ccc(Cl)cc2)cc1,/,/,4,-16%,/,-4%
O=C(Nc1ccc2c(c1)OCCO2)C(c1cc2ccccc2o1)N1CCN(C/C=C/c2ccccc2)CC1 (stereo not drawn),/,-11%,-6,/,-111*,-18%
Cc1ccc(-n2c(C)nn(CCOc3ccccc3)c2=O)cc1,0%,6.3µM*,-13,1%,-1,-9%
COc1ccc(C)cc1NS(=O)(=O)c1cccc2nonc12,0%,-19%,2,-14%,-52*,i
O=C(CN1CCN(c2ccccc2F)CC1)Nc1ccccc1F,0%,38%,-13,20%,-58*,-7%
COc1cc(C(=O)C(=O)N2CCN(c3ccccc3)CC2)cc(OC)c1OC,/,/,1,/,-3,i
CC(=O)Nc1cccc(OCC(=O)Nc2ccccc2)c1,0%,?,2,-28%,-2,i
CCc1ccc2nc(N3CCN(C)CC3)c(C#N)cc2c1,0%,39%,1,-39%,-68*,i

# Source: PubChem
